Reference: the supplement of paper PMC10849652
The full data set covers some 7,900 targets. This sample favours those with a hit. About 0.6% of all pairs of compound and target were hits.

Each target was assayed with CC[C@H](C)[C@@H](C(=O)N[C@@H]([C@@H](C)O)C(=O)N[C@@H](CC(C)C)C(=O)[C@]1(CO1)C)NC(=O)[C@H]([C@@H](C)CC)N(C)C(=O)C [epoxomicin] (assay: log2 fold change, soluble protein after heating vs DMSO (PISA); higher = thermal stabilisation; K562 cells, 10 uM, 30 min; active = over 0.2 and 3.5 SD of the protein, either way, in both replicates (recomputed)).
How it was run: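 K562 cells (2×10^6 cells/mL) were treated with 10 μM compound for 30 min, and aliquots were heated for 3 min over 48°C-58°C. Pooled aliquots were extracted in PBS with 0.5% NP-40 at 4°C, and the supernatant after 21,000xg for 90 min was measured by TMTpro 16plex LC-MS/MS with channel sums equalised. Reported thermal stability, relative to control samples and from duplicates, is a log2 fold change.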

UniProt P24863, sequence (P24863 whole entry, looked up): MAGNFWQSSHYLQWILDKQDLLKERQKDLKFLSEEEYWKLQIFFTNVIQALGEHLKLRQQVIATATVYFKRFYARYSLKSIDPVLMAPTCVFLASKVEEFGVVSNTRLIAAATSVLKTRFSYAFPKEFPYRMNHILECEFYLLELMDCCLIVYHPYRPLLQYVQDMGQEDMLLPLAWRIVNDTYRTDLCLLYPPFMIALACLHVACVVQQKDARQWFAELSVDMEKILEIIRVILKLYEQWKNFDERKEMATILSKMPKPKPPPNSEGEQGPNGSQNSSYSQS
UniProt O60583, sequence (O60583 whole entry, looked up): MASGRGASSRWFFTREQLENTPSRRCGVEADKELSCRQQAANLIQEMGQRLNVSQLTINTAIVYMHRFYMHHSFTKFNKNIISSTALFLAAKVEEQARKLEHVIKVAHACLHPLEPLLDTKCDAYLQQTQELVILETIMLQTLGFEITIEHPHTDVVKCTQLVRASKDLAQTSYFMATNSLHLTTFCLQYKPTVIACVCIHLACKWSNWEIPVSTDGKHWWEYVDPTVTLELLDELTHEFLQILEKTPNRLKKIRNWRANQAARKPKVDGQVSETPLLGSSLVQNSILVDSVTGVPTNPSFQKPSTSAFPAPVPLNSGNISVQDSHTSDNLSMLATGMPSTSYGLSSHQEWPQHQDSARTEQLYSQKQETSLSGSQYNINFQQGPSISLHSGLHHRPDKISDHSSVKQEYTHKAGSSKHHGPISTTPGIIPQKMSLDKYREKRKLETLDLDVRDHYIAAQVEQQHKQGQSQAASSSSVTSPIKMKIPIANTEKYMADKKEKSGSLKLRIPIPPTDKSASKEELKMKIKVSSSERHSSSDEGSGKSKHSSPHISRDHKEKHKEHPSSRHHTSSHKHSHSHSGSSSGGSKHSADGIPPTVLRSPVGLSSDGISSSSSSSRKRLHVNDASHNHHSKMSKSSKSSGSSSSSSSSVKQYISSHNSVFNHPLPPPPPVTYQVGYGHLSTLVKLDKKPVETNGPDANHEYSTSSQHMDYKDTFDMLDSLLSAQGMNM
UniProt Q14061, sequence (Q14061 whole entry, looked up): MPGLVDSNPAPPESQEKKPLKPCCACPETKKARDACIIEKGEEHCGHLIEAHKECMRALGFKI
UniProt Q96LT7, sequence (Q96LT7 whole entry, looked up): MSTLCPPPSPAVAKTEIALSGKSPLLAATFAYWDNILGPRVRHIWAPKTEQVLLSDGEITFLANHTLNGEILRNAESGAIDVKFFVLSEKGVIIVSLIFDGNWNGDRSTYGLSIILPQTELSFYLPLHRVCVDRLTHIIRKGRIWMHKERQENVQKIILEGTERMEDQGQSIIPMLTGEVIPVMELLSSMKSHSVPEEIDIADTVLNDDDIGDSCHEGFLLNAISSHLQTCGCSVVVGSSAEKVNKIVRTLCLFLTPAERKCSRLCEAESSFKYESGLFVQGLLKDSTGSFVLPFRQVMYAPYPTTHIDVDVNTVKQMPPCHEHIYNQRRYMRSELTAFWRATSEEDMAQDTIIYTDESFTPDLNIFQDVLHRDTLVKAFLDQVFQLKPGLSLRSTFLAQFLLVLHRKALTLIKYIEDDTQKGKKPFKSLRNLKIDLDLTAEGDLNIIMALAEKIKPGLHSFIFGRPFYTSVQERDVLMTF
UniProt Q00535, sequence (Q00535 whole entry, looked up): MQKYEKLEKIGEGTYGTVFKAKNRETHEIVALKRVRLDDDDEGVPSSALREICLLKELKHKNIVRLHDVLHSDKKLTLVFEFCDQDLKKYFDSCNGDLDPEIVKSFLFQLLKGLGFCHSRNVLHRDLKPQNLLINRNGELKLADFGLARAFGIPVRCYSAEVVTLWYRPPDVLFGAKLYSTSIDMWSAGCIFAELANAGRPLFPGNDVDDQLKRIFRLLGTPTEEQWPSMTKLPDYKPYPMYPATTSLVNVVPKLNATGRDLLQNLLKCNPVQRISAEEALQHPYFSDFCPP
UniProt Q9BWU1, sequence (Q9BWU1 whole entry, looked up): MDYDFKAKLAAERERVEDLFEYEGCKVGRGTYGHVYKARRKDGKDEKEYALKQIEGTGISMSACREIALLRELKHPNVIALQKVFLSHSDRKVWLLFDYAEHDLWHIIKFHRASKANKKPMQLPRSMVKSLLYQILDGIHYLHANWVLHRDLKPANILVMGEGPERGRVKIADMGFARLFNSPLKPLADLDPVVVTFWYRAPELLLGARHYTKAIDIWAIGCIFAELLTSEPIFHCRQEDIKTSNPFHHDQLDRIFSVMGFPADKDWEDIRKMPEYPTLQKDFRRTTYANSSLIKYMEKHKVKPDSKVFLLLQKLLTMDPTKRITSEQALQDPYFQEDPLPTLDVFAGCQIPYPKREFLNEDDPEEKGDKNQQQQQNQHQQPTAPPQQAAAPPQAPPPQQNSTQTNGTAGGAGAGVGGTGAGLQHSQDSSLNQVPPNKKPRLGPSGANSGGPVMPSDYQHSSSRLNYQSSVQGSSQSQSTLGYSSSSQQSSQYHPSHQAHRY
UniProt Q9Y2V0, sequence (Q9Y2V0 whole entry, looked up): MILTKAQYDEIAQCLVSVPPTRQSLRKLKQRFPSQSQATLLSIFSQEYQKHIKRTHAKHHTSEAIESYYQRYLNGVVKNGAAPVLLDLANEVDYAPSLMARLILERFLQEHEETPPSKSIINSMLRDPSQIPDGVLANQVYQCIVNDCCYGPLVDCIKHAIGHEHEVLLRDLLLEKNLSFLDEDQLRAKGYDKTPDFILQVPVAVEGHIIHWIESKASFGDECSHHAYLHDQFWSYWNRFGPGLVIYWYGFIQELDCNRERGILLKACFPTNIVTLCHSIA
UniProt P55211, sequence (P55211 whole entry, looked up): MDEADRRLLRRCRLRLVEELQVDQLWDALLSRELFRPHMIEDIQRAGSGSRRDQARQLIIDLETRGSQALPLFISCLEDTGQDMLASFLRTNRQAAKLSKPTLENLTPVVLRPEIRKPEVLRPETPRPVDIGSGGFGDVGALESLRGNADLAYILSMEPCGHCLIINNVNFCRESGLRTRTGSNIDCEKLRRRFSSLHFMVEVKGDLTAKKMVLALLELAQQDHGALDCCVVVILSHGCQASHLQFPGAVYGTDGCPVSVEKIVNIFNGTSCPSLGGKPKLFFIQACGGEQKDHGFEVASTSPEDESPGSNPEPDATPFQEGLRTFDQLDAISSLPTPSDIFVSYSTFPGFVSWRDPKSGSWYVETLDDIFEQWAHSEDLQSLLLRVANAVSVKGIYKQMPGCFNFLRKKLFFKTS
UniProt Q92851, sequence (Q92851 whole entry, looked up): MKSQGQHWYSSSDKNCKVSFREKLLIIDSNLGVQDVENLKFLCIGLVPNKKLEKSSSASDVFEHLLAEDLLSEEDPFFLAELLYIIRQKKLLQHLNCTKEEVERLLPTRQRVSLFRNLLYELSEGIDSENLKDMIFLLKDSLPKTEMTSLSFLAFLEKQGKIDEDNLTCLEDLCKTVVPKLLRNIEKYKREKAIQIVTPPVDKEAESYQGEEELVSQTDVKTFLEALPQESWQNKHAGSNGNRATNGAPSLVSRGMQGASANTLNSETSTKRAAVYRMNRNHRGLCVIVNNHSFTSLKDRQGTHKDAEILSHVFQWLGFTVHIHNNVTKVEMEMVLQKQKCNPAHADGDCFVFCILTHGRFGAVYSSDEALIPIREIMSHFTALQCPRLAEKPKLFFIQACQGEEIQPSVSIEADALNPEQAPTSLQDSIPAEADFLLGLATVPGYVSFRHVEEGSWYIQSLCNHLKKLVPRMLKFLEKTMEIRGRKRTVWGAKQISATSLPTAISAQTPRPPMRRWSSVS
UniProt Q9P0B6, sequence (Q9P0B6 whole entry, looked up): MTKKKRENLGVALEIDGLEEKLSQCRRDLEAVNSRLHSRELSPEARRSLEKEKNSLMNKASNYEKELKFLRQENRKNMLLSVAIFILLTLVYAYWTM
UniProt P49336, sequence (P49336 whole entry, looked up): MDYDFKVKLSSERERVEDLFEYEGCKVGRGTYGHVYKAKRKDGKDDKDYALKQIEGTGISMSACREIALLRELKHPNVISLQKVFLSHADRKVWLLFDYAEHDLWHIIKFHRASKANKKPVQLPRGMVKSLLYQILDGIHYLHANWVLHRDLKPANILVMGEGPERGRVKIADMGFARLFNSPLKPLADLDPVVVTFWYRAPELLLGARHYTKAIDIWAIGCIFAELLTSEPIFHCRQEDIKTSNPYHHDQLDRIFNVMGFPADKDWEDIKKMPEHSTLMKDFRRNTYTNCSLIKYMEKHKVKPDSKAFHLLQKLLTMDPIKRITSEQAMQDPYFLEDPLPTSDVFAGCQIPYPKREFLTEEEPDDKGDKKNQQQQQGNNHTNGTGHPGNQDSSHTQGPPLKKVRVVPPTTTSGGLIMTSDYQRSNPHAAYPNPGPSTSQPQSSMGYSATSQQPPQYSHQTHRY
UniProt Q8WUD6, sequence (Q8WUD6 whole entry, looked up): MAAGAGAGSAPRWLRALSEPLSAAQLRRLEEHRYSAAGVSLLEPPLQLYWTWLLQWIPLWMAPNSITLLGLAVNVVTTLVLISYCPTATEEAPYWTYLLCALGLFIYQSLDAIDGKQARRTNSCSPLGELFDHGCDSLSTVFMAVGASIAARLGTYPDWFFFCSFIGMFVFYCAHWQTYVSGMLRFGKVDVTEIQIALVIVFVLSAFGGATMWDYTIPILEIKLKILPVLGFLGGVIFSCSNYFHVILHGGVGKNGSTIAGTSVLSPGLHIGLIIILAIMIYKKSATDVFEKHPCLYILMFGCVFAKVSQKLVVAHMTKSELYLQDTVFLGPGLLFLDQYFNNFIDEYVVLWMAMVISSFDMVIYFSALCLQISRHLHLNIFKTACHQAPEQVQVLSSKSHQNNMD
UniProt Q6P5X5, sequence (Q6P5X5 whole entry, looked up): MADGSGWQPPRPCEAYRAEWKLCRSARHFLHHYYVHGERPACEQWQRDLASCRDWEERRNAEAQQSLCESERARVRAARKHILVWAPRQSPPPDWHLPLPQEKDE
UniProt P24311, sequence (P24311 whole entry, looked up): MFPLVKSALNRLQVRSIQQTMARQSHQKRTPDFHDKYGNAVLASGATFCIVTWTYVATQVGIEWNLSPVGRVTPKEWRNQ

log2 fold change, inactive:
CFAP36 isoform 2 (UniProt Q96G28) -0.017, CHPT1 (UniProt Q8WUD6) -0.176, C22orf39 (UniProt Q6P5X5) 0.081, CASP10 isoform 4 (UniProt Q92851) 0.004, COPS3 isoform 2 (UniProt Q9UNS2) 0.059, COX7B (UniProt P24311) 0.023, CCM2 isoform 2 (UniProt Q9BSQ5) 0.102, CCNT2 (UniProt O60583) 0.004, CRTC1 isoform 2 (UniProt Q6UUV9) -0.062, CDK5 (UniProt Q00535) 0, C15orf41 (UniProt Q9Y2V0) -0.165, CCDC167 (UniProt Q9P0B6) 0.019, C9orf72 (UniProt Q96LT7) -0.008, C19orf54 (UniProt Q5BKX5) 0.094, CDK19 (UniProt Q9BWU1) -0.114, CASP9 (UniProt P55211) 0.054, CRTC3 (UniProt Q6UUV7) 0.094, COG2 (UniProt Q14746) 0.008, CCNC (UniProt P24863) 0.035, CIR1 (UniProt Q86X95) -0.212, CDK8 (UniProt P49336) -0.098, COX17 (UniProt Q14061) 0.504, CHAF1A (UniProt Q13111) -0.039
